Screens deposited in PubChem BioAssay by several laboratories.
ERa coact inh – blocks coactivator binding to human estrogen receptor alpha; P03372; TR-FRET ER-alpha LBD / SRC-1 peptide, estradiol-bound; inhibition, % at 25.6 µM; hit rate 1.7% among 86,000; AID 629; in the data active = inhibition above about 50%
Target sequence (P03372 whole entry, looked up, the tested form may be a part): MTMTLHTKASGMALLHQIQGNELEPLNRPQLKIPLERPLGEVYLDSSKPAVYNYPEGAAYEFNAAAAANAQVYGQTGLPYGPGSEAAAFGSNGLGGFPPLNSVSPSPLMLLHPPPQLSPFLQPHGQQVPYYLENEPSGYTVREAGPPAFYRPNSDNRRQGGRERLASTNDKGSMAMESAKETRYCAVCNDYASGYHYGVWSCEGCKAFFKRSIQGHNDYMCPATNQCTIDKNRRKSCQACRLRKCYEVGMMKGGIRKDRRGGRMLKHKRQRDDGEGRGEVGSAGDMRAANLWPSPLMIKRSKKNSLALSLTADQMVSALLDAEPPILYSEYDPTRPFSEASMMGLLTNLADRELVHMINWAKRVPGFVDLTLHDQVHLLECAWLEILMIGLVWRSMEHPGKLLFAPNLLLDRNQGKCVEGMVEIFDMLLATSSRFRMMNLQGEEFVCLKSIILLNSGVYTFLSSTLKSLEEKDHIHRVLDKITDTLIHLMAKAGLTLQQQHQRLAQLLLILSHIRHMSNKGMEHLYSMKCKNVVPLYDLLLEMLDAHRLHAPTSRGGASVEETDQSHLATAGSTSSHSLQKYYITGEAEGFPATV
ERb coact inh – ER-beta (human) coactivator binding inhibition; Q92731; AID 633; hit rate 1.3% among 86,000; TR-FRET ER-beta LBD / SRC1-Cy5 peptide binding; receptor agonist-loaded with 1 µM estradiol; inhibition, % at 25.6 µM;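 active = compounds whose percent inhibition of the receptor-coactivator binding signal exceeds about 50% in the single-dose screen, limit read from the data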
ERa coact pot – enhances coactivator binding to human estrogen receptor alpha; hit rate 1.3% among 86,000; TR-FRET ERalpha-LBD/SRC-Cy5 coactivator binding, 2 h; 100 = basal binding, no effect; P03372; coactivator binding (% of control), % at 25.6 µM; in the data active = activity above about 200%;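 also: binding measured in presence of low estradiol as agonist stimulus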
EphB4 ephrin blk – antagonists of human EphB4-ephrin-B2 interaction. P54760. EphB4 LBD / TNYL-RAW-Alexa532 peptide, fluorescence polarization. inhibition, % at 7 µM. hit rate 0.15% among 97,000. AID 720;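 active = inhibition above the screen-wide mean inhibition plus 3 SD, cut at about 15% in these data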
Calb biofilm kill – kills Candida albicans biofilms. C. albicans biofilm + clotrimazole, Alamar Blue. inhibition, % at 6 µM. hit rate 0.14% among 85,000;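 active = inhibition above 20%; inactive = inhibition below 20%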;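 also: preformed 24 hr biofilms exposed to compound for 48 hr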
MT1-MMP txn act – MT1-MMP promoter transcription activation. HT1080 MT1-MMP promoter luciferase reporter, luminescence, overnight; stronger effect = higher value. activation factor at 10 µM. hit rate 0.16% among 86,000. AID 750;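 active = activation factor of at least 2 for MT1-MMP transcription at 10 µM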
Numbers stand for hits; n = inactive; x = not tested or not shown; [ ] = another dose, or the depositor's remark. Rows were chosen to be rich in hits. Some 3.2% of all compounds tested hit in one or more screens of this group.

SMILES	ERa coact inh	ERb coact inh	ERa coact pot	EphB4 ephrin blk	Calb biofilm kill	MT1-MMP txn act
Cc1cccc(C)c1OC(=O)CN(c1ccc(Cl)cc1)S(C)(=O)=O	x	x	x	n	x	x
Cc1nc(CSc2nnc3scc(-c4ccccc4)n23)cs1	n	n	n	n	x	n
O=C1c2oc3ccccc3c(=O)c2C(c2ccc(Br)cc2)N1c1ncccn1 (stereo not drawn)	n	n	316	x	n	n
CCn1cc([N+](=O)[O-])c(C(=O)Nc2ccc(Br)cn2)n1	x	x	x	n	x	x
O=C(NCc1ccco1)C1CCCN1C(=O)NCc1ccccc1 (stereo not drawn)	n	n	n	n	n	n
O=C(CSc1nc2ccccc2s1)CSc1nc2ccccc2s1	n	n	n	n	n	n
Cc1ccc2c(c1)C(=O)CCN2	n	n	n	n	n	n
COc1ccc(C(=O)Nc2cc(-c3nn4c(C)nnc4s3)ccc2C)cc1	n	n	n	n	n	n
Cc1cc(C)n2nc(C(=O)OCC(=O)c3cc(C)n(C)c3C)nc2n1	n	51[fluorescence artefact?]	n	n	n	n
C/C=C(/C(=C/C)c1ccc(O)cc1)c1ccc(O)cc1	n	n	741	x	n	n
CCc1cc(C(=O)NNC(=S)Nc2cccc(C)c2)cs1	n	n	n	n	n	n
COC(=O)[C@@]1(Cc2ccccc2)C=C[C@@H](C)N1C(=O)c1ccccc1	x	x	x	x	x	n
COC(=O)C(C)Sc1nc(-c2ccc(OC)cc2)nc2c1c(=O)n(C)c(=O)n2C (stereo not drawn)	n	n	n	n	n	n
CC(N=Cc1cccc(O)c1O)c1ccccc1 (stereo not drawn)	n	57.7[fluorescence artefact?]	n	x	n	n
O=C(Oc1cccc(-c2cnc3ccccc3n2)c1)c1ccco1	n	n	311	n	n	n
Cc1ccc(NS(=O)(=O)c2ccc(NC(=O)c3cccc(NC(=O)C(C)C)c3)cc2)cc1	x	x	x	n	x	x
Cc1ccc(CNC(=O)C2(CC(C)C)C=CCN2C(=O)c2ccccc2)o1 (stereo not drawn)	x	x	x	x	x	n
O=C(O)c1ccc(Cl)c2c1C1C=CCC1C(c1ccccn1)N2 (stereo not drawn)	65[fluorescence artefact?]	87[fluorescence artefact?]	n	n	n	n
Cn1nnnc1SCC(=O)Nc1ccccn1	n	n	n	n	n	n
Cc1nc(SCCCSc2n[nH]c(C)n2)n[nH]1	x	x	x	n	x	n
CN(C(=O)N1CCN(c2ccccn2)CC1)c1ccccc1	n	n	n	15.4	n	n
Cc1nn(-c2ccccc2)c(C)c1C(=O)OC/C(O)=C(\C#N)c1nc2ccccc2[nH]1	56.1[fluorescence artefact?]	n	n	n	n	n
Cc1cccc(NC(=O)Cc2noc3ccccc23)c1	n	n	n	n	n	2.1
CCOC(=O)c1ccc2ncc(C(=O)OCC)c(NCc3ccco3)c2c1	n	n	n	n	n	n
COC(=O)c1nn(-c2ccccc2)c(Sc2ccc(OC)cc2)c1/C=N/O	x	x	x	n	x	x
SMILES	ERa coact inh	ERb coact inh	ERa coact pot	EphB4 ephrin blk	Calb biofilm kill	MT1-MMP txn act
Cc1nnc(N2CCN(C)CC2)c2nn(-c3ccc(Cl)cc3)c(C)c12	n	n	n	n	n	n
C=C(c1ccc(O)cc1)c1ccc(O)cc1	n	n	n	n	n	n
Nc1c(Br)cc2oc(-c3ccccc3)nc2c1Br	n	n	n	x	n	2
COc1ccc(N(CC(=O)N2CCCC(C)C2)S(=O)(=O)c2c(C)nn(C)c2C)cc1 (stereo not drawn)	n	n	n	n	n	n
Cc1ccc(NC(=O)CN2C(=O)S/C(=C\c3cccn3C)C2=O)cc1	x	x	x	n	x	x
CN(C)CCCNCCCCNC(=O)/C=N/O	n	n	n	n	n	n
Cc1cc(OCC(=O)Nc2cc(-c3nn4c(C)nnc4s3)ccc2C)ccc1Cl	n	n	621[fluorescence artefact?]	n	n	n
Oc1c(Cl)cc(Cl)c2c1NCCC2	89[fluorescence artefact?]	70[fluorescence artefact?]	n	n	n	n
CCC(=O)/C=C1/Sc2ccccc2N1CC	n	n	n	n	n	n
COC(=O)c1ccc(COc2ccc3c4c(c(=O)oc3c2)CCC4)o1	n	n	239.9[fluorescence artefact?]	n	n	n
Cc1ccc(OCC(=O)Nc2ccc(-c3nc4ncccc4o3)cc2)c(C)c1	51[fluorescence artefact?]	n	n	n	n	n
CCOC(=O)c1[nH]c(C)c(C(=O)N2CCOCC2)c1C	n	n	n	n	n	n
Cc1ccc(NC(=O)c2cnc3scc(C)n3c2=O)c(C)c1	50.4[fluorescence artefact?]	n	220.0	x	n	n
COc1ccc(/C=C/C(O)=C2/C(=O)N(C)C3(C)CC2c2ccccc2O3)cc1 (stereo not drawn)	63	n	n	n	n	n
Cc1ccc(C(=O)NCC(=O)OCC(=O)c2c(N)n(C)c(=O)n(C)c2=O)s1	53	50	n	n	n	n
Cc1ccc(/C=N/c2sc3c(c2C#N)CCC3)s1	n	n	n	n	n	2.3
CC(C)(C)c1ccc(-c2nc(C#N)c(NCc3ccncc3)o2)cc1	n	n	n	n	n	2
O=C(Nc1ccccc1)c1cccc(-c2nnc(-c3ccccc3)o2)c1	n	n	309.2[fluorescence artefact?]	n	n	n
c1cc(-c2nc3cc(Cc4ccc5oc(-c6ccncc6)nc5c4)ccc3o2)ccn1	n	n	221[fluorescence artefact?]	x	n	n
O=c1oc2ccc3ccccc3c2cc1-c1nnc(-c2ccccc2)o1	65[fluorescence artefact?]	n	n	n	n	n
COc1ccc(CCn2c(N)cc(=O)[nH]c2=S)cc1OC	n	58[fluorescence artefact?]	n	n	n	n
CC(C)n1c(N2CCN(CC(=O)Nc3ccc4c(c3)OCCO4)CC2)nc2ccccc21	n	n	n	n	n	n
CCc1ccc(NC(=O)CSc2nnc(Cc3cccn3C)n2-c2ccc(F)cc2)cc1	n	n	n	x	n	n
COCCCNC(=O)c1cccn2c(=O)c3cc4ccccc4cc3nc12	n	n	n	n	n	n
Cc1ccc(C(c2nnnn2CCC(C)C)N2CCN(C)CC2)cc1 (stereo not drawn)	n	n	n	n	n	n
SMILES	ERa coact inh	ERb coact inh	ERa coact pot	EphB4 ephrin blk	Calb biofilm kill	MT1-MMP txn act
O=C(NCc1ccc2c(c1)OCO2)c1ccc(C2SCC(=O)N2Cc2ccco2)cc1 (stereo not drawn)	n	n	215[fluorescence artefact?]	n	n	n
Cc1cc(C)nc(NC(=O)c2ccc(Cl)c(Cl)c2)n1	n	n	n	n	n	n
COC(=O)C1CCN(C(=O)COC(=O)c2n[nH]c3ccccc23)CC1	n	n	n	n	n	n
O=C(O)c1cc2c(ccc3ccccc32)oc1=O	n	n	n	n	n	n
Clc1ccc(-c2ccc(-c3nn4c(-c5ccco5)nnc4s3)o2)cc1	74	n	n	n	n	n
CCOC(=O)c1c(C)nc(C)c(C(=O)OCC)c1-c1ccccc1	x	x	x	n	x	x
